Experimental data as given in the supplement of paper PMC10981050.
Counter-ions that a name gives are not always drawn.

Test system: MOLM14
Test: cell viability relative to vehicle control; higher = less cytotoxic
Conditions: 10 µM; SRSF2 genotype: SRSF2 wt/wt
Method in brief: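 CRISPR-edited SRSF2 P95 mutant and isogenic wild-type clones of four leukaemia lines were screened against Selleck bioactive, kinase and epigenetic probe libraries, with identity-inconsistent compounds removed. Compounds were acoustically dispensed into 384-well plates at a single 10 µM dose, with 2000 cells in 50 µL medium per well. After 48 h, supernatant was removed and CellTiter-Glo luminescence was read. Viability was expressed as percent of the on-plate DMSO vehicle control, analysed in Genedata Screener.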

Compound | cell viability
COc1cc(C=O)c([N+](=O)[O-])cc1OC | 109%
CCOc1ccccc1OCCN[C@H](C)Cc1ccc(OC)c(S(N)(=O)=O)c1 [Tamsulosin hydrochloride] | 103%
O=C1CC(=O)c2c(Cl)c(Cl)c(Cl)c(Cl)c21 | 93.7%
CO/N=C(\C(=O)N[C@@H]1C(=O)N2C(C(=O)O)=C(CSC(=O)c3ccco3)CS[C@H]12)c1csc(N)n1 [Ceftiofur hydrochloride] | 93.5%
CC1=CC(=O)CC(C)(C)C1=O [Ketoisophorone] | 105%
CO[C@@]12[C@H](COC(N)=O)C3=C(C(=O)C(C)=C(N)C3=O)N1C[C@@H]1N[C@@H]12 [Mitomycin C] | 0.37%
O=c1cc(-c2ccc(O)c(O)c2)oc2cc(O)cc(O)c12 [Luteolin] | 57%
Cc1cc(C2CCCCC2)n(O)c(=O)c1 [Ciclopirox ethanolamine] | 2.23%
N[C@@H]1CN(c2c(F)cc3c(=O)c(C(=O)O)cn([C@@H]4C[C@@H]4F)c3c2Cl)CC12CC2 [Sitafloxacin hydrate] | 103%
COCCCN1CCC(NC(=O)c2cc(Cl)c(N)c3c2OCC3)CC1 [Prucalopride] | 88.9%
COc1cc2nc(N3CCCC3)nc(NCCCCCN3CCCC3)c2cc1OC | 0.27%
O=C(O)c1ccc2c(c1)C(=O)c1ccccc1C2=O [Anthraquinone-2-carboxylic Acid] | 98.5%
C[C@@H]1O[C@@H]1P(=O)(O)O [fosfomycin tromethamine] | 104%
CCCCCCCCCC[C@H](C(=O)O)[C@]1(C(=O)O)CCC(=O)O1 [Spiculisporic Acid] | 110%
CC1(C)CCC2(C(=O)O)C(O)CC3(C)C(=CCC4C5(C)CC(O)C(O)C(C)(CO)C5CCC43C)C2C1 (stereo not given) [Polygalacic acid] | 100%
C[C@H]1[C@H](NC(=O)/C(=N\OC(C)(C)C(=O)O)c2csc(N)n2)C(=O)N1S(=O)(=O)O [Aztreonam (Azactam, Cayston)] | 108%
C#C[C@]1(O)CC[C@H]2[C@@H]3CCc4cc(O)ccc4[C@H]3CC[C@@]21C [Ethinyl Estradiol] | 98.8%
CC(C)COc1ccc(CNC(=O)N(Cc2ccc(F)cc2)C2CCN(C)CC2)cc1 [Pimavanserin] | 0.22%
Oc1cc(O)c2c(c1)OC(c1ccc(O)c(O)c1)C(O)C2 (single isomer, unassigned; (+)) [(+)-Catechin hydrate] | 104%
Cc1ccc([C@@H]2O[C@H](CO)[C@@H](O)[C@H](O)[C@H]2O)cc1Cc1ccc(-c2ccc(F)cc2)s1 [Canagliflozin] | 102%

Compound | cell viability
Nc1ncnc2c1c(-c1cnc3[nH]ccc3c1)nn2C1CCCC1 | 13.2%
COc1ccc(-c2oc3c(CC=C(C)C)c(O)cc(O)c3c(=O)c2O[C@@H]2O[C@@H](C)[C@H](O)[C@@H](O)[C@H]2O)cc1 [Baohuoside I] | 88.5%
OC1CCC(Oc2cccc3cnc(Nc4ccc5nc[nH]c5c4)nc23)CC1 (stereo not given) | 0.57%
CC(C)(C)c1[nH]cnc1/C=c1\[nH]c(=O)/c(=C/c2ccccc2)[nH]c1=O [NPI-2358 (Plinabulin)] | 1.52%
CN(C)C(=O)c1ccc(S(=O)(=O)c2ccc(NC(=O)C(C)(O)C(F)(F)F)c(Cl)c2)cc1 (stereo not given) | 84.5%
CN(C)C(=O)COC(=O)Cc1ccc(OC(=O)c2ccc(NC(=N)N)cc2)cc1 [Camostat Mesilate (FOY-305)] | 98.8%
C[C@@H]1COC(Nc2ccc3ncnc(Nc4ccc(OCc5nccs5)c(Cl)c4)c3c2)=N1 [Varlitinib] | 96.3%
CCOC(=O)[C@H](CCc1ccccc1)N[C@H]1CS[C@H](c2cccs2)CN(CC(=O)O)C1=O [Temocapril HCl] | 102%
Nc1ccn([C@H]2CC[C@@H](CO)O2)c(=O)n1 [Zalcitabine] | 107%
OCCOCCN1CCN(Cc2cccc(Oc3ccccc3)c2)CC1 | 99.8%
CC(C)[C@H]1CC[C@H](C(=O)N[C@H](Cc2ccccc2)C(=O)O)CC1 [Nateglinide (Starlix)] | 99.3%
Nc1ccc(O)c(C(=O)O)c1 [Mesalamine (Lialda)] | 92.1%
NCCCCCN [Cadaverine] | 101%
CN[C@@H](C)C(=O)N[C@H](C(=O)N1CCC[C@H]1c1nc(C(=O)c2ccc(F)cc2)cs1)C1CCCCC1 | 82.3%
Nc1[nH]c(=O)ncc1Br [5-Bromocytosine] | 105%
COc1nc(C)cnc1NS(=O)(=O)c1cccnc1-c1ccc(-c2nnco2)cc1 [Zibotentan (ZD4054)] | 97.5%
CC(=CCNc1ncnc2nc[nH]c12)CO [Trans-Zeatin] | 103%
CCCCCCCCOc1ccccc1C(=O)Nc1ccc(C(=O)OCC[N+](C)(CC)CC)cc1 [Otilonium Bromide] | 89%
CCCCCCCC/C=C\CCCCCCCCCCCC(=O)O [Erucic acid] | 107%
C=C1C(=O)[C@]23[C@H](O)[C@H]1CC[C@H]2[C@@]12CO[C@]3(O)[C@@H](O)[C@@H]1C(C)(C)CC[C@@H]2O [Oridonin (Isodonol)] | 3.32%
